Rows were chosen to be rich in hits. Some 4.3% of all compounds tested hit in one or more screens of this group.
AF4-AF9 inh: MLL-AF4/AF9 protein interaction inhibition. actives 0.47% (n = 350,000). P42568. AlphaScreen, biotin-AF4 peptide binding to FLAG-AF9. inhibition, % at 10 µM. AID 651704;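 active means every replicate reaching a set inhibition limit, whatever the replicate mean, cut at about 25% in these data; inconclusive means mean inhibition reaches that limit but some replicates miss it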;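 further: 0% = plate neutral control median and 100% = total signal loss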
Target sequence (P42568 whole entry, looked up): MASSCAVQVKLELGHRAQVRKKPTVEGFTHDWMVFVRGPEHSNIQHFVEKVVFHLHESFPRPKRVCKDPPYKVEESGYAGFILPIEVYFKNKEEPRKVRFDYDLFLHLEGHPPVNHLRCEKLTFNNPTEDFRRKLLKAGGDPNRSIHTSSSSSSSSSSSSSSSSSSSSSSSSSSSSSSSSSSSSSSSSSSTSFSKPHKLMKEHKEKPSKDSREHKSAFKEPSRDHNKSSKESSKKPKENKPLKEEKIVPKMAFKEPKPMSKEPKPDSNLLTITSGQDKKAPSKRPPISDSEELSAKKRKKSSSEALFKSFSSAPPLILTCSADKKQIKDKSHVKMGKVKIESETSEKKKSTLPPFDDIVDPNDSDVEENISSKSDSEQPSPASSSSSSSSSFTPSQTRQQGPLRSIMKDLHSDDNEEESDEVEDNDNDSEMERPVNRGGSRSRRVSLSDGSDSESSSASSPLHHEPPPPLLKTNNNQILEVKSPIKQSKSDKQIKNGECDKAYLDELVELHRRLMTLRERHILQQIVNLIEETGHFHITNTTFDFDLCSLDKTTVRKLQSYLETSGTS
esBAF inh: SWI/SNF esBAF complex inhibition; mouse ES cells, Bmi1-luciferase knock-in reporter, 24 h; 100% = twice the neutral-well signal; reporter increase, % at 12.5 µM; actives 2% (n = 350,000); AID 602393; in the data active means activation above about 40%; inconclusive means no clear call, values can overlap the other calls;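 further: 0% = median of the plate's neutral control wells and 100% = double that signal; a rise in the Bmi1 reporter signal indicates esBAF inhibition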
FGF22 binding: binders of recombinant human FGF22 by thermal shift; Q9HCT0; SYPRO orange fluorescence; percent of sucrose octasulfate shift, DMSO zero; activity (Tm shift, normalised), % at 9.99 µM; actives 1.5% (n = 340,000); AID 651658;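 active means mean Tm shift, scaled 0 neutral to 100 positive control, at about 1.3% or above, every replicate too, limit read from the data; inconclusive means no clear call, values can overlap the other calls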
Target sequence (Q9HCT0 whole entry, looked up): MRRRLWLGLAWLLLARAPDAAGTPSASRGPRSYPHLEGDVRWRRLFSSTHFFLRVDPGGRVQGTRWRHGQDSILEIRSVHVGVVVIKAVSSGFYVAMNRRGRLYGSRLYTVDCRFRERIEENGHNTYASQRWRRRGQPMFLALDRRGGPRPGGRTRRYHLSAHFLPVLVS
MITF TRPM1 HTS: increases MITF-driven TRPM1 promoter luciferase signal; SK-MEL-5 TRPM1-promoter luciferase, 24 h; % of positive control, neutral wells = 0; activation, % at 12.5 µM; actives 0.75% (n = 300,000); AID 588334;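 active means mean activation of at least 80% with every replicate also reaching 80%; inconclusive means mean reaches 80% but some replicate falls short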;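 further: 0% = neutral control wells and 100% = parthenolide positive control wells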
Wnt act: activators of Wnt/beta-catenin signaling; Wnt/beta-catenin reporter cell assay, activator, plate reader; activation, % at 9.35 µM; actives 1.2% (n = 300,000); in the data active means activation above about 30%, passing the limit was not always enough; inconclusive means no clear call, values can overlap the other calls;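 further: 0% = neutral control wells and 100% = positive control wells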
SMARCA2 activ: increases SMARCA2 function in MMTV reporter cells. MG213 cells, MMTV-luciferase reporter, dexamethasone, overnight. activation, % at 9.1 µM. actives 1% (n = 370,000); in the data active means activation above about 7.8%;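 further: 0% = vehicle wells and 100% = reference activator wells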
The depositor's hits bear a star; ? = inconclusive; nt = not tested or not shown.

SMILES | AF4-AF9 inh | esBAF inh | FGF22 binding | MITF TRPM1 HTS | Wnt act | SMARCA2 activ
O=C(c1ccccc1)N1CC(=O)N2[C@@H](CO)[C@@H](c3ccc(C#CCC4CCCC4)cc3)[C@@H]2C1 | 4.4 | nt | nt | nt | nt | nt
C[C@H](CO)N1C[C@H](C)[C@H](CN(C)Cc2ccccc2)OCCCC[C@H](C)Oc2ccc(NC(=O)Nc3ccccc3)cc2C1=O | 9.9 | -10.6 | -0.2 | nt | nt | nt
CCCCn1cnc2c(sc3nc4c(cc32)CSC(C)(C)C4)c1=O | nt | 47.2* | nt | 44.5 | 27.6 | 4.0
CCCNC(=O)N1C[C@@H](C)[C@@H](OC)CN(C)C(=O)c2cc(NS(=O)(=O)CC(F)(F)F)ccc2OC[C@H]1C | -2.7 | -8.4 | 0.0 | nt | nt | nt
COc1ccc(/C=N/NC(=O)c2cccc(NC(C)=O)c2)c(OC)c1 | 1.4 | nt | 42.9* | -10.4 | 0.4 | 1.9
O=C(C[C@H]1CC[C@@H]2[C@H](COC[C@H](O)CN2Cc2ccccc2)O1)N1CCOCC1 | -1.8 | -2.1 | 0.0 | nt | nt | nt
O=C(O)c1cccc(NC(=O)c2cccc(S(=O)(=O)Nc3cccc([N+](=O)[O-])c3)c2)c1 | -15.2 | -3.9 | nt | nt | 0.4 | -1.2
CC(C)NC(=O)N[C@@H]1CC[C@@H](CCn2cc(-c3ccccc3)nn2)O[C@H]1CO | 0.5 | 2.6 | -0.4 | nt | nt | nt
Cc1cccc(NC(=O)CNC(=O)[C@@H](Cc2ccccc2)NC(=O)[C@H]2O[C@@H](n3ccc(N)nc3=O)[C@H](O)[C@@H]2O)c1C | nt | nt | -0.2 | nt | -4.5 | -1.9
Cc1ccccc1OCC(=O)Nc1nc2ccccc2[nH]1 | -0.3 | nt | 43.0* | 29.4 | 1.7 | 1.0
NC(=O)C1CCN(c2nc(-c3ccccc3Br)cs2)CC1 | -4.2 | nt | 0.0 | nt | 38.4* | 2.5
O=C(Nc1ccc(F)c(Cl)c1)c1cc(C2CCCN(C(=O)CCc3ccccc3)C2)on1 (stereo not drawn) | -2.8 | 46.9* | 0.1 | nt | 26.0 | -1.5
O=C(c1ccc(F)c(F)c1)N1CCCc2ccccc21 | -3.9 | 0.1 | 0.5 | 2.7 | -0.5 | -2.0
Cc1ccc(S(=O)(=O)N(C)C[C@@H]2Oc3c(NC(=O)Nc4c(C)noc4C)cccc3C(=O)N([C@H](C)CO)C[C@@H]2C)cc1 | 1.1 | -6.7 | 0.3 | nt | nt | nt
O=C(CSc1nnc(-c2ccccc2O)o1)N1CCCCC1 | -1.7 | 12.1 | 41.3 | 38.5 | 3.2 | 7.7
c1ccc2c(c1)NC1(CCCC1)n1c-2nc2ccccc21 | 3.4 | 75.4* | 0.2 | ? | 15.1 | 5.8
CCOc1ccc(NC(=O)c2sc(NC(C)=O)c(C(=O)OC)c2C)cc1 | -1.4 | nt | 43.0* | 7.6 | 0.6 | -0.7
CCCCC(=O)Nc1nnc(CCOC)s1 | -1.1 | -3.1 | 42.9* | 21.3 | -3.4 | -1.7
C[C@@H]1CCCCO[C@@H](CN(C)S(=O)(=O)c2cccs2)[C@H](C)CN([C@H](C)CO)C(=O)c2cc(N(C)C)ccc2O1 | nt | 0.5 | nt | nt | nt | nt
O=C(C[C@H]1CC[C@H](NC(=O)Nc2cc(F)ccc2F)[C@H](CO)O1)Nc1ccccc1 | -0.9 | -1.0 | 0.3 | nt | nt | nt
C[C@H](CO)N1C[C@H](C)[C@H](CN(C)C)Oc2ccc(NC(=O)c3ccncc3)cc2C1=O | 0.1 | 0.2 | 0.4 | nt | nt | nt
CN(C)c1ccccc1-c1csc(N2CCC(C(N)=O)CC2)n1 | -5.0 | 70.1* | -0.1 | 96.6* | 16.9 | 6.0
O=C(/C=C/C=C/c1ccc2c(c1)OCO2)N1CCCCC1 | 4.5 | 50.7* | 0.3 | 97.8* | 0.9 | 4.2
Cc1cccc(NC(=O)NNC(=O)c2cc3ccccc3cc2O)c1C | -3.1 | nt | 0.3 | 4.0 | -2.3 | 1.9
COC(=O)c1c(NC(C)=O)sc(C(=O)Nc2ccccc2F)c1C | -2.3 | nt | 42.3 | 57.5 | 36.8* | 0.5
SMILES | AF4-AF9 inh | esBAF inh | FGF22 binding | MITF TRPM1 HTS | Wnt act | SMARCA2 activ
CCN1CCN(c2cc3c(nn2)Oc2ccccc2N3C)CC1 | nt | nt | nt | 82.2* | nt | 5.2
O=[N+]([O-])c1cccc(-c2cnc3ccccc3n2)c1 | 0.8 | 52.1* | 0.2 | 40.9 | -0.4 | 4.4
Clc1ccc(SCc2cn3cccnc3n2)cc1 | nt | ? | nt | 48.5 | 9.6 | 1.3
CSc1ccc(CNc2nnnn2C)cc1 | -1.1 | -8.3 | 42.9* | 8.3 | 1.5 | -0.3
Cc1ccc(Cn2nnc(C(=O)Nc3cccc(C)c3C)c2N)cc1 | nt | 12.4 | nt | 4.3 | -4.3 | -2.3
CCOc1ccc2nc(N/C(N)=N/C(=S)Nc3ccc(OC)cc3)nc(C)c2c1 | 0.7 | 6.4 | -0.1 | 7.5 | -0.1 | 0.0
NC(=O)CC(NC(=O)Cc1cccc2ccccc12)c1ccc(NC2CCN(Cc3ccccc3)CC2)c([N+](=O)[O-])c1 (stereo not drawn) | 53.6* | 8.7 | 0.1 | -2.1 | -4.0 | -0.3
O=C(Nc1ccc(F)cc1)N1CCOCC1 | nt | nt | nt | 1.6 | nt | -1.2
Cc1cc(C)n(-c2ncnc3ccccc23)n1 | -1.4 | nt | 43.3* | -5.8 | -0.3 | 4.2
C[C@H](CO)N1C[C@H](C)[C@@H](CN(C)Cc2cccc(F)c2)Oc2cc(-c3ccccc3)ccc2S1(=O)=O | -4.0 | -9.4 | -0.4 | nt | nt | nt
COc1ccc(C(Nc2ccccn2)c2c(NC(=O)c3ccco3)sc(C)c2C)cc1OC (stereo not drawn) | 14.8 | 34.6 | 43.9* | 6.0 | 22.5 | -0.7
Cc1ccccc1C(=O)O/N=C(\N)c1ccc([N+](=O)[O-])cc1 | 6.1 | 56.6* | 0.5 | nt | 25.2 | 0.3
C/C(=N\Nc1ccc([N+](=O)[O-])cc1)c1cc2ccccc2o1 | 0.1 | nt | 43.7* | -10.1 | -0.6 | 7.4
O=C(C[C@H]1C=C[C@@H](NC(=O)NC2CCCCC2)[C@@H](CO)O1)NCc1ccccc1 | 0.0 | -3.1 | -0.1 | nt | nt | nt
COc1cc(NC(=O)c2cc3sccc3n2C)cc(OC)c1 | nt | 42.0* | nt | 77.2 | ? | 3.6
CN(C)C(=O)c1cccc(-c2ccc(C3[C@H]4CNC[C@@H]3N4Cc3cccnc3)cc2)c1 (stereo partly drawn) | nt | nt | 0.0 | nt | nt | nt
COc1ccc2nc(N/C(N)=N/C(=S)Nc3ccccc3)nc(C)c2c1 | 3.9 | 28.1 | 4.1* | 9.1 | -1.7 | 1.7
Cc1noc(C)c1S(=O)(=O)Nc1ccc2c(c1)C(=O)N([C@H](C)CO)C[C@H](C)[C@@H](CN(C)S(=O)(=O)c1c(C)noc1C)OCCCC[C@H](C)O2 | -6.1 | 1.4 | -0.2 | nt | nt | nt
CO[C@H]1CN(C)C(=O)c2cc(NS(C)(=O)=O)ccc2OC[C@@H](C)N(CC2CC2)C[C@H]1C | -1.0 | -3.3 | 0.1 | nt | nt | nt
O=C(O)c1cc(-c2ccc3c(c2)OCCO3)n[nH]1 | -2.9 | -3.0 | 43.5* | -14.6 | -1.9 | 3.5
Cn1c(NCCN2CCCC2)nc2cc(-c3ccccc3)sc2c1=O | 2.0 | 19.3 | 0.2 | nt | -0.4 | 1.7
CSc1cccc(NC(=O)c2cccc3cccnc23)c1 | 3.6 | 48.1* | -0.2 | 44.1 | 11.9 | 3.1
COc1ccccc1OCCNC(=O)c1ccc2c(c1)CCC2 | -4.2 | 49.0* | -0.4 | ? | 14.4 | 6.6

Bioassay records as filed in PubChem.
